Source: PubChem (National Center for Advancing Translational Sciences (NCATS))
Most compounds without a hit are left out; they make up all but 9.2% or so of the library.
ELG1 genotoxic – induces genotoxicity in HEK293T cells with luciferase-tagged ELG1 | HEK293T ELG1-luciferase reporter, luminescence, 16 h | Potency, µM (doses to about 46 µM), hits mostly activators | 1.3% of 330,000 active; note: nearly all actives have a fitted effect of over 60% in size
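16 hr compound incubation (37 °C, 5% CO2) of HEK293T cells carrying luciferase-tagged ELG1; luciferase then measured by ONE-Glo luminescence after 30 min at RT.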
SMN2 splice enh – increases expression of the SMN2 splice variant | 2.8% of 210,000 active | HEK293 SMN2-luciferase splicing reporter, luminescence, 30-36 h | Potency, µM (doses to about 46.1 µM), actives largely listed as activators; note: nearly all actives have a fitted effect of over 55% in size
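qHTS luciferase splicing reporter: luminescence rises when SMN2 exon 7 is included in transfected HEK293 cells. Compound exposure lasted 30-36 h at 37C, with 4.5 mM final sodium butyrate as control, followed by a ONE-Glo read.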
ELG1 repair inh – ELG1-dependent DNA repair inhibition. HEK293T ELG1-luciferase reporter, luminescence, 16 h; DNA damage induced by 5-fluorouridine. 2.3% of 330,000 active. Potency, µM (doses to about 46.1 µM), actives largely listed as inhibitors; note: nearly all actives have a fitted effect of over 55% in size
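In this reporter screen, reduction of luminescence relative to DMSO vehicle indicated activity. Compounds and 5-fluorouridine were added together to 2,000 cells per well, incubated for 16 hr at 37 °C, then developed with ONE-Glo.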
NPC1 prom act – activators of NPC1 promoter. Huh7 NPC1 promoter luciferase reporter, 24 h. Potency, µM (titrated, usually from 9.22 µM), hits mostly activators. 2.4% of 320,000 active. AID 485313; note: nearly all actives have a fitted effect of over 60% in size
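Stable NPC1-promoter luciferase Huh7 line; cpd (DMSO) 24 h, 37 °C, 5% CO2; Amplite luciferase reagent 10 min RT; luminescence readout. qHTS format.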
Rab9 promoter act – activators of Rab9 promoter; Huh7 Rab9 promoter-luciferase reporter, luminescence, 24 h; Potency, µM (doses to about 9.22 µM), usual class: activators; 2.8% of 320,000 active; AID 485297; note: nearly all actives have a fitted effect of over 60% in size
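Huh7 cells stably carrying a Rab9 promoter-luciferase reporter, 1500 cells per well in OP-MEM I with 10% FBS, treated with compound 24 hours at 37C. Luciferase activity read by luminescence after 10 minutes with Amplite reagent.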
FLuc modulator – counter-screen for miR-21 project: firefly luciferase inhibitors or activators. Potency, µM (highest dose often 57.5 µM), actives largely listed as inhibitors. purified FLuc, Km substrates, luminescence inhibition. AID 588342. P08659. 6.9% of 360,000 active; note: nearly all actives have a fitted effect of over 55% in size
Target sequence (P08659 whole entry, looked up): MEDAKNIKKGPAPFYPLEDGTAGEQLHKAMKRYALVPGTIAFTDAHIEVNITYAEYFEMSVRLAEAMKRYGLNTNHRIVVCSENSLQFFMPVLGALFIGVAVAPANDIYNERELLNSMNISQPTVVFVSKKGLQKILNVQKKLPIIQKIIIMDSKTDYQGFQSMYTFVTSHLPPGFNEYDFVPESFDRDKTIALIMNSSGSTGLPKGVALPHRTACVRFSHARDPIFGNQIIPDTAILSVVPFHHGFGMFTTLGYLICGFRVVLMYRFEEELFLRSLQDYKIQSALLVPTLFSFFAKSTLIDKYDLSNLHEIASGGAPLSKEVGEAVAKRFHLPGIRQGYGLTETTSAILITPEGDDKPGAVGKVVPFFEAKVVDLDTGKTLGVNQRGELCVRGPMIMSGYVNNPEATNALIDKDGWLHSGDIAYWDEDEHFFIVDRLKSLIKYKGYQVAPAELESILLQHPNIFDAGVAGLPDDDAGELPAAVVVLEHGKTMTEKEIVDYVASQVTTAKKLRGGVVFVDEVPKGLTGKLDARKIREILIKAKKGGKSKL
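Purified P. pyralis luciferase, 10 nM final, with Km-level 10 uM D-luciferin and 10 uM ATP in 50 mM Tris acetate pH 7.5, 10 mM Mg acetate, 0.01% Tween-20, 0.05% BSA; 6-point qHTS titration about 60 µM downward; luminescence read.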
Of the large screens only hits and unclear results are named; the others gave an inactive call. Calls come from the whole dose curve; as a rule, active = well fitted curve in the direction sought with a large enough effect; inconclusive = small, poorly fitted or top-dose-only effect, or another doubt; inactive = no such curve, though single readings can be large; an effect the other way counts as inactive or inconclusive.

CCOC(=O)c1sc(=NC(=O)c2cccc(C)c2)n(C)c1C	ELG1 genotoxic inconclusive, SMN2 splice enh 10µM, ELG1 repair inh inconclusive, NPC1 prom act inconclusive, Rab9 promoter act 2µM, FLuc modulator inconclusive
Cc1cc(C)c(OCC(=O)Nc2nc3ccccc3[nH]2)c(C)c1	none
Cc1ccc2nc(NC(=O)CSCC(=O)OCC(=O)c3ccc(Br)cc3)sc2c1	FLuc modulator inconclusive
Cc1ccc(CNC(=O)CCC(=O)c2cccs2)cc1	none
CC(=O)Oc1cc(OC(C)=O)c2c(c1)OC(c1ccc(OC(C)=O)c(OC(C)=O)c1)C(OC(C)=O)C2 (stereo not given)	none (no result: ELG1 genotoxic, ELG1 repair inh, NPC1 prom act, Rab9 promoter act, FLuc modulator)
CCc1cc(=O)[nH]c(SCC(=O)N2CCC(Cc3ccccc3)CC2)n1	none (no result: SMN2 splice enh)
CC1Cc2ccccc2N1C(=O)Cn1nnc(-c2ccccc2NC(=O)C2CCC2)n1 (stereo not given)	ELG1 repair inh 23µM
Cc1ccc(OCC(=O)Nc2ccc3c(c2)OCCO3)cc1C	ELG1 genotoxic inconclusive, ELG1 repair inh inconclusive, FLuc modulator 17µM
CC(C)C[C@@H](CC(=O)N[C@@H](CCC(=O)O)CC(=O)O)NC(=O)[C@@H]1CNCC[C@H]1NC(=O)C[C@H](CCCN)NC(=O)C[C@H](Cc1ccccc1)NC(=O)[C@@H]1CCCC[C@H]1N	none (no result: ELG1 genotoxic, ELG1 repair inh, NPC1 prom act, Rab9 promoter act, FLuc modulator)
COc1ccc2c(c1)CCC1C2=NN(/C(C)=C\C(C)=O)C1c1ccc(F)cc1 (stereo not given)	ELG1 genotoxic inconclusive, NPC1 prom act inconclusive, Rab9 promoter act inconclusive, FLuc modulator 13µM
Cc1ccc(NC(=O)c2cc3ccccc3cc2O)cc1	ELG1 genotoxic inconclusive, ELG1 repair inh inconclusive, NPC1 prom act 2µM, Rab9 promoter act 2.8µM, FLuc modulator 1.1µM (no result: SMN2 splice enh)
O=C(O)C[C@@H](C(=O)O)c1ccccc1[N+](=O)[O-]	none (no result: ELG1 genotoxic, ELG1 repair inh, NPC1 prom act, Rab9 promoter act, FLuc modulator)
COc1cc(-c2cc3n(C)c(C)c(CCC(=O)NCc4ccccc4)c(=O)n3n2)cc(OC)c1OC	none (no result: ELG1 genotoxic, SMN2 splice enh, ELG1 repair inh, NPC1 prom act, Rab9 promoter act)
c1ccc2c(c1)Cc1cc(CN3CCOCC3)ccc1-2	ELG1 genotoxic inconclusive, SMN2 splice enh 14µM, ELG1 repair inh inconclusive, NPC1 prom act 4µM, Rab9 promoter act inconclusive, FLuc modulator 9.5µM
Nc1nc2c([N+](=O)[O-])cccc2s1	ELG1 genotoxic inconclusive, ELG1 repair inh inconclusive
O=C(CNCCc1ccc(Cl)cc1)Nc1ccc(C(=O)N2CCCCC2)cc1	none (no result: SMN2 splice enh)
CCCN(CCC)C(=O)Cn1c(=O)n(-c2ccc(Cl)cc2)c(=O)c2c3c(sc21)CCCC3	none (no result: ELG1 genotoxic, ELG1 repair inh, NPC1 prom act, Rab9 promoter act)
COc1ccc2c(c1)C1=NN(/C(C)=C/C(C)=O)C(c3ccc(F)cc3)C1CC2 (stereo not given)	ELG1 genotoxic inconclusive, ELG1 repair inh inconclusive, FLuc modulator 27µM
CC1CCN(c2ccc(C(=O)O)cc2NS(=O)(=O)c2ccc(Br)cc2)CC1	none
O=C(NC12CC3CC(CC(C3)C1)C2)c1ccco1	ELG1 repair inh inconclusive (no result: SMN2 splice enh)
Cc1ccc(N/C=C/C(=O)c2cccs2)cc1	ELG1 genotoxic 0.16µM, SMN2 splice enh 2µM, ELG1 repair inh inconclusive, NPC1 prom act inconclusive, Rab9 promoter act 0.14µM, FLuc modulator 0.12µM
Cc1ccc(NC(=O)NNC(=O)c2cc3ccccc3cc2O)cc1C	none (no result: SMN2 splice enh)
Nc1[nH]ncc1N=Nc1ccc(Cl)cc1	ELG1 genotoxic 18.4µM, ELG1 repair inh inconclusive, Rab9 promoter act inconclusive, FLuc modulator 13.5µM
O=C1C(=O)c2c(C(=O)c3ccccc3)coc2-c2ccccc21	ELG1 genotoxic 10µM, ELG1 repair inh inconclusive, FLuc modulator inconclusive
CC(=O)Nc1nc2ccccc2n1CCOc1ccccc1Cl	ELG1 repair inh inconclusive
COc1ccccc1N1CCN(C(=O)Cc2c(C(=O)O)c(C)cn2C)CC1	none (no result: ELG1 genotoxic, SMN2 splice enh, ELG1 repair inh, NPC1 prom act, Rab9 promoter act)
O=C(CSc1nc2ccccc2c(=O)n1-c1ccc(Cl)cc1)N/N=C/C=C/c1ccccc1[N+](=O)[O-]	ELG1 repair inh inconclusive
COc1ccc(/C=N/NC(=O)c2cccc(NC(C)=O)c2)c(OC)c1	none
O=C(c1ccc(Cn2cnnn2)cc1)N1CCCC(Nc2ccc(F)c(F)c2)C1 (stereo not given)	ELG1 repair inh inconclusive (no result: SMN2 splice enh)
Cc1ccc(C(=O)OCC(=O)c2ccc(CC(=O)N3CCOCC3)s2)cc1C	FLuc modulator 23.9µM (no result: SMN2 splice enh)
Nc1cccc(-c2nc3ccc(N)cc3s2)c1	ELG1 genotoxic inconclusive, SMN2 splice enh 12.6µM, ELG1 repair inh inconclusive, NPC1 prom act inconclusive, Rab9 promoter act inconclusive, FLuc modulator 0.269µM
